In PubChem BioAssay AID624284 (Southern Research Specialized Biocontainment Screening …, 2012):
Entries with a potency or affinity are not part of this list. Activity calls are given as the source filed them. How the calls were made is not given here.

assay: cell based cytopathic effect inhibition, veev tc 83 strain, confirmatory screen (AID 624284); conditions: VEEV TC-83 infected cells; at 25 µM (top of the series)

Structure (SMILES)	outcome	inhibition [%]
CCN1CCN(Cc2nc3ccc(C(=O)N(C)C)cc3c(=O)n2-c2ccccc2)CC1	inactive	–
CCN1CCN(Cc2nc3cccc([N+](=O)[O-])c3c(=O)n2-c2ccccc2)CC1	inactive	–
CCN1CCN(Cc2nc3ccc([N+](=O)[O-])cc3c(=O)[nH]2)CC1	–	-1
CCN1CCN(Cc2nc3cc([N+](=O)[O-])ccc3c(=O)n2-c2ccccc2)CC1	inactive	–
CCN1CCN(Cc2nc3ccc([N+](=O)[O-])cc3c(=O)n2C(C)C)CC1	inactive	–
NS(=O)(=O)c1ccc(-n2c(-c3ccccc3)nc3ccc(Br)cc3c2=O)cc1	inactive	–
CCN1CCN(Cc2nc3ccc(C(N)=O)cc3c(=O)n2-c2ccccc2)CC1	inactive	–
